The list is not random: actives were taken first. Their share in the collection is about 8.8%.
IL1B secr inh: qHTS for Inhibitors of Inflammasome Signaling: IL-1-beta AlphaLISA Primary Screen. AID 743279, 2014. THP-1 LPS/ATP IL-1B secretion, AlphaLISA, 16 h; stronger effect = lower value. hit rate 4.7% among 360,000. activity change, % at 57.5 µM; in the data active means activity change below about -50%; inconclusive means mostly about -30% to -49%
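Secreted IL-1B measured by AlphaLISA bead assay after 16 h compound exposure of THP-1 cells; compounds (final up to 57.5 uM) added 1 h before LPS (250 ng/mL) and ATP (1.25 mM) stimulation; lower signal means less secretion.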
HT1080NT lethal: qHTS for induction of synthetic lethality in tumor cells producing 2HG: qHTS for the HT-1080-NT fibrosarcoma cell line; HT-1080-NT fibrosarcoma viability, CellTiter-Glo ATP luminescence, 48 h; Potency, µM (doses to about 46.1 µM), most hits filed as cytotoxic; hit rate 1.6% among 360,000; AID 686970, 2013;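 further: NT is the 2HG producing partner of a matched IDH1 knockdown line; nearly all actives have a fitted effect of over 55% in size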
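Luminescent CellTiter-Glo readout after 48 hours of compound exposure at 37 degrees C defined viability of HT-1080-NT cells. Activity was normalized to DMSO wells and cell-free media wells; concentration-response curves were fitted and assigned curve classes.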
HT1080 IDH1KD tx: qHTS for induction of synthetic lethality in tumor cells producing 2HG: qHTS for the HT-1080-IDH1KD cell line. HT-1080 IDH1 knockdown viability, ATP luminescence, 48 h. Potency, µM (top dose mostly 46.1 µM), most hits filed as cytotoxic. hit rate 2% among 360,000. AID 686971, 2013
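% activity derives from luminescence (CellTiter-Glo), normalised to DMSO and no-cell wells. HT-1080-IDH1KD cells, 750/well, had 48 h compound exposure at 37 °C.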
KB-3-1 tox: qHTS assay for MDR1-selective chemotherapeutics: Primary screen using the parental adenocarcinoma cell KB-3-1; KB-3-1 viability, CellTiter-Glo ATP luminescence, 72 h; Potency, µM (highest dose often 46.1 µM), hits mostly cytotoxic; hit rate 1.4% among 400,000; AID 1347075, 2019; further: nearly all actives have a fitted effect of over 60% in size
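Screening of KB-3-1 cells (DMEM, 10% FBS, phenol-red free) ran from lowest to highest compound concentration; after 72 h at 37 °C viability was read luminescently and curves fitted.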
KB-V1 cytotox: qHTS assay for MDR1-selective chemotherapeutics: Primary screen using the drug-selected MDR subline cells KB-V1. KB-V1 MDR cells viability, CellTiter-Glo, 72 h. Potency, µM (doses to about 46.1 µM), most hits filed as cytotoxic. hit rate 3.4% among 400,000. AID 1347076, 2019; further: nearly all actives have a fitted effect of over 60% in size
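KB-V1, DMEM (no phenol red) + 10% FBS; cpd pin-transferred, titration series; 72 h, 37 degrees C; CellTiter-Glo, luminescence. Data normalized, curve-fit.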
A number is an active result; . = inactive; ? = inconclusive; / = not tested or not shown; ! = a repeat was not active; [ ] = another dose, or the depositor's remark. Unless noted, the call rests on the fitted dose curve; in most records, active means well fitted curve in the direction sought with a large enough effect; inconclusive means small, poorly fitted or top-dose-only effect, or another doubt; inactive means no such curve, though single readings can be large; an effect the other way counts as inactive or inconclusive.

SMILES | IL1B secr inh | HT1080NT lethal | HT1080 IDH1KD tx | KB-3-1 tox | KB-V1 cytotox
Cc1[nH]nc2c1C(C(C)c1ccccc1)C(C#N)=C(N)O2 (configuration not stated) | -86 | . | . | . | .
Cc1ccc(S(=O)(=O)Nc2ccc(Br)cc2C(NCC(=O)O)c2ccccc2)cc1 (configuration not stated) | . | . | . | . | ?
c1ccc(Nc2nc(NCc3ccco3)c3ccccc3n2)cc1 | -94.4 | 20.6µM | 23.1µM | ? | ?
Cc1cc(C(=O)N/N=C/c2ccncc2)c(C)o1 | . | . | . | . | .
Cc1cccc(CCN(C(=O)c2snc(C(N)=O)c2N)C(C(=O)NCC2CCCO2)c2ccc(F)cc2)c1 (configuration not stated) | -52 | . | . | . | 21µM
Cc1ccc(C)c(S(=O)(=O)Nc2ccc(C(=O)NCCCN3CCOCC3)cc2)c1 | . | . | . | . | .
c1ccc(-c2csc3ncnc(NCCCN4CCOCC4)c23)cc1 | . | . | ? | . | 8.2µM
COc1ccccc1C(=O)COC(=O)C1(C)CC1(Cl)Cl (configuration not stated) | . | . | . | . | .
COc1ccc(CCNC2CC(=O)N(CCc3ccc(OC)c(OC)c3)C2=O)cc1OC (configuration not stated) | . | . | . | . | 18µM
CCCCN(C)CCNC(=O)CN1C(=O)CSc2ccc(S(=O)(=O)N3CCCC3)cc21 | . | . | . | . | .
CCC(=O)Nc1sc2c(c1C(=O)Nc1ccccc1C)CCC(C)C2 (configuration not stated) | / | / | / | . | .
O=CNc1ccc2c(c1)Cc1cccc(NC=O)c1-2 | . | . | . | ? | 6.51µM
CCCOc1ccccc1Cn1c(=O)sc2ccccc21 | / | / | / | . | .
COc1cccc(CNC(=O)C2CCC(CNS(=O)(=O)c3ccc(Br)s3)CC2)c1 (configuration not stated) | / | / | / | . | .
Cc1ccc(-c2n[nH]c(=O)c3ccccc23)cc1S(=O)(=O)Nc1ccccc1 | . | 26µM | 21µM | ? | 21µM
Clc1ccc2c(N/N=C/c3cccc(Br)c3)ccnc2c1 | -99 | ? | ? | ? | .
CC(Nc1c([N+](=O)[O-])c(=O)oc2ccccc12)C(Cl)c1ccccc1 (configuration not stated) | -67 | ? | ? | ? | .
Cc1ccc(CN(C(=O)COc2ccc(C(C)C)cc2)C2CCS(=O)(=O)C2)o1 (configuration not stated) | / | / | / | . | .
O=C(c1ccc(Cn2c(=O)[nH]c3ccccc3c2=O)cc1)N1CCN(c2ccccc2)CC1 | . | . | . | ? | 21µM
Cc1nnc(NC(=O)c2nc(S(=O)(=O)Cc3ccccc3)ncc2Cl)s1 | -103 | 15µM | 21µM | 10µM! | ?
COc1ccccc1NC(=O)Cn1c(=O)n(Cc2cccs2)c(=O)c2cccnc21 | / | / | / | . | .
Cc1ccc2nc(-c3ccc(NC(=S)NC(=O)C(C)C)cc3)sc2c1 | ? | 2.8µM | 1.6µM | . | .
O=C(CCl)NC(Cc1ccccc1)c1ccccc1 (configuration not stated) | -95 | ? | 16µM | ? | ?
Cc1ccc2nc(-c3ccccc3)cc(C(=O)Nc3cccnc3)c2c1 | . | . | . | . | 2.9µM
CCCCCN(C(=O)CN1CCC(Cc2ccccc2)CC1)c1c(N)n(CCCC)c(=O)[nH]c1=O | -78 | . | . | ? | .
SMILES | IL1B secr inh | HT1080NT lethal | HT1080 IDH1KD tx | KB-3-1 tox | KB-V1 cytotox
Cc1ccc(NS(=O)(=O)c2ccc(C(=O)N3CCCCCC3)cc2)cc1 | . | . | . | ? | 4.6µM
CCOc1ccc(N(CC(=O)NCc2ccccc2)C(=O)Cn2nnc(-c3ccc(C)o3)n2)cc1 | . | . | . | . | .
CCCCOC(=O)Nc1ccc(C(C)C)cc1 | -60 | . | . | . | .
O=C(/C=C/Sc1ccccc1)c1ccc(Cl)cc1 | -99 | ? | 7.9µM | . | .
OC(CNC1CCCC1)COc1ccc(-c2ccccc2)cc1 (configuration not stated) | -63 | ? | ? | 21µM | ?
CCN(CC)S(=O)(=O)c1ccc(NC(=O)c2ccc(Sc3nncn3C)c([N+](=O)[O-])c2)cc1 | -91 | . | . | . | .
O=C(Nc1ccc(F)cc1)C(c1ccnc2ccccc12)N1CCN(c2cccc(C(F)(F)F)n2)CC1 (configuration not stated) | . | ? | ? | ? | ?
CCc1noc(C)c1C(=O)N1CCN(S(=O)(=O)c2ccc(Br)cc2)CC1 | . | . | . | . | ?
COC(=O)c1cc(NC(=O)Nc2ccc3snnc3c2)cc(C(=O)OC)c1 | / | / | / | . | .
Cc1ccc(C(=O)NCc2ccco2)cc1[N+](=O)[O-] | . | . | . | . | .
N=C1SCC(=O)N1c1ccc(Cl)cc1 | . | . | . | 15µM | ?
CCOc1ccc(NC(=O)CC2C(=O)N(c3ccccc3)C(=O)N2Cc2ccc3c(c2)OCO3)cc1 (configuration not stated) | / | / | / | . | .
C=CCNC(=S)N/N=C(\C)c1cccc(NC(C)=O)c1 | . | . | . | . | .
Cc1ccc(-c2c(C(=O)NCc3ccccc3)oc(=O)c3ccccc23)cc1 | . | . | . | . | ?
CCCc1nnc(NC(=O)Cn2c(=O)sc3ccccc32)s1 | . | . | . | . | 18.4µM
Cc1ccc(C(C(=O)NCC2CCCO2)N(C(=O)c2snc(C(N)=O)c2N)c2ccccc2F)o1 (configuration not stated) | ? | . | . | . | .
O=C(NCc1ccco1)c1ccc(CNc2c(N3CCCCC3)c(=O)c2=O)cc1 | . | . | . | ? | .
O=C(CN(Cc1ccccc1Cl)C(=O)c1csnn1)NCc1ccc2c(c1)OCO2 | . | . | . | . | .
COc1ccc(C(=O)C[n+]2cc(-c3ccc(OC)cc3)n3c2CCCC3)cc1 | . | . | ? | ? | ?
Cc1ccc(S(=O)(=O)N(CC(=O)NC2CCCCCC2)c2ccccc2F)cc1 | . | .[9.24 µM] | . | . | .
Cc1ccc2nc(/C(C#N)=C/c3ccc(O)c(O)c3)[nH]c2c1 | . | . | ? | ? | .
Cc1cc(S(=O)(=O)Nc2cccc([N+](=O)[O-])c2)c(C)s1 | . | . | . | . | .
CC(C)n1nc(C(=O)Nc2ccccc2N2CCOCC2)c2ccccc2c1=O | . | . | . | . | 3.7µM
COc1ccc(N2CCN(C(=O)c3cc(=O)c4cc(C)cc(C)c4o3)CC2)cc1 | -77 | . | . | . | .
O=C1NC(Cc2c[nH]c3ccccc23)C(=O)N1Cc1cccc2ccccc12 (configuration not stated) | -101 | ? | ? | . | .

Screening results from PubChem BioAssay.
